# In article PMC7862700, “An all-to-all approach to the identification of sequence-specific readers for epigenetic DNA modifications on cytosine”:
# Assays:
# Assay in all cases: DAPPL (digital affinity profiling via proximity ligation, sequencing); 10 mM Tris-HCl pH 7.5, 50 mM NaCl, 1 mM DTT, 4% glycerol, room temperature, 30 min; GST-TFs on glutathione beads, 16-mer random dsDNA library, 0.1% formaldehyde crosslink after washing; high values mean tight binding
# Conditions in all cases: protein: recombinant; tags: N-terminal GST; dsDNA, one strand shown
# ETV2 = biological target: T1, ETV2 (Homo sapiens, UniProt O00321 1-342)
# T1 sequence: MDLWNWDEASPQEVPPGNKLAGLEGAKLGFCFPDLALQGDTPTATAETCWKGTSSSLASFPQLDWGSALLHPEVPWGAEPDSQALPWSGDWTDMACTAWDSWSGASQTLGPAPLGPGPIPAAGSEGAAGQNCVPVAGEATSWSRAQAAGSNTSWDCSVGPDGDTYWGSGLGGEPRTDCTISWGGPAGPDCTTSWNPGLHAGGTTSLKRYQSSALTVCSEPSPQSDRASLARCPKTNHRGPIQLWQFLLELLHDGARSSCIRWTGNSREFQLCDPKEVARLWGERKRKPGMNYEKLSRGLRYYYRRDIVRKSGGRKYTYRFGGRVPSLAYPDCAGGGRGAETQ
# Outline: (§1)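 A tag-only sample was pooled with DNA-barcoded human transcription factors that had been expressed in yeast as GST fusions and captured on glutathione beads. The pools were incubated for 30 min at room temperature with 200 nmole of a random double-stranded 16-mer DNA library in Tris/NaCl/DTT/glycerol buffer, then washed, crosslinked with 0.1% formaldehyde, proximity-ligated (BsaI/T4 ligase, 1 h, 37 °C), PCR-amplified and sequenced on an Illumina NextSeq500. Binding signal is each hexamer's read frequency for a factor divided by its frequency for the tag-only sample.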
# ELF3 = biological target: T2, ELF3 (Homo sapiens, UniProt P78545 1-371)
# T2 sequence: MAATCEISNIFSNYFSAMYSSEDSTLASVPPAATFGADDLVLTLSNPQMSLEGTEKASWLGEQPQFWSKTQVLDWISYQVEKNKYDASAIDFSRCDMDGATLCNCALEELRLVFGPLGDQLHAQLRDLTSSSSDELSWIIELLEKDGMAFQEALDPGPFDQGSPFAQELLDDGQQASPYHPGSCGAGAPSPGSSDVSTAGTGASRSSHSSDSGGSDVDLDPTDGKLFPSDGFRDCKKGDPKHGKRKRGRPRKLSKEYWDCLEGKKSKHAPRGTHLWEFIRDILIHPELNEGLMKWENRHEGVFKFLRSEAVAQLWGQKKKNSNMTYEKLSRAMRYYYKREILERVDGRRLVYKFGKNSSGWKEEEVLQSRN
# Outline: as §1
# ETV1 = ETV1 (Homo sapiens, UniProt P50549 1-477)
# Outline: as §1
# ERF = biological target: T3, ERF (Homo sapiens, UniProt P50548 1-548)
# T3 sequence: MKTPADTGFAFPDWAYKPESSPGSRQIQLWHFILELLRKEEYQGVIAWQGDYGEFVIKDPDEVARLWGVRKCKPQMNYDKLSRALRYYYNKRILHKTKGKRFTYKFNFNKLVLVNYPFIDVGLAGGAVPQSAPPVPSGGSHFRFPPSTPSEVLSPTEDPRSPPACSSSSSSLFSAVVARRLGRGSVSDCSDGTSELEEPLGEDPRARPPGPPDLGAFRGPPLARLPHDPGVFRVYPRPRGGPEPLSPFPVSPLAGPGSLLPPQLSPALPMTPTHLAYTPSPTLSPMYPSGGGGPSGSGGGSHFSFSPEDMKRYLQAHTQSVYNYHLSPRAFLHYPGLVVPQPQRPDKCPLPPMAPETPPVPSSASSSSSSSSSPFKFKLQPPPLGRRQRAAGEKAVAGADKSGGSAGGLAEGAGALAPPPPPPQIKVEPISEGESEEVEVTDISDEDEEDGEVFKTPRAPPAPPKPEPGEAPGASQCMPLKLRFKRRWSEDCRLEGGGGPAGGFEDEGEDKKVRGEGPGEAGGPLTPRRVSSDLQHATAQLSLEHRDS
# Outline: as §1
# ETV3L = biological target: T4, ETV3L (Homo sapiens, UniProt Q6ZN32 1-361)
# T4 sequence: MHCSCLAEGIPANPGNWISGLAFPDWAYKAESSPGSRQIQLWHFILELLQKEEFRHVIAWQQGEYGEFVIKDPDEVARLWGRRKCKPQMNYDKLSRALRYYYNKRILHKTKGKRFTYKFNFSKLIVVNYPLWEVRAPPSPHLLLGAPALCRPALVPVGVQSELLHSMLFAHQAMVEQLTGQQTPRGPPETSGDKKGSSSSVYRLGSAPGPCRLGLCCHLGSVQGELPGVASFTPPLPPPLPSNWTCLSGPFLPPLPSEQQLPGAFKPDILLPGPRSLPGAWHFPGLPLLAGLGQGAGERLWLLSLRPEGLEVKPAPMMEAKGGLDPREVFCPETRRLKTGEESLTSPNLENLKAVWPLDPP
# Outline: as §1
# ETS2 = biological target: T5, ETS2 (Homo sapiens, UniProt P15036 1-469)
# T5 sequence: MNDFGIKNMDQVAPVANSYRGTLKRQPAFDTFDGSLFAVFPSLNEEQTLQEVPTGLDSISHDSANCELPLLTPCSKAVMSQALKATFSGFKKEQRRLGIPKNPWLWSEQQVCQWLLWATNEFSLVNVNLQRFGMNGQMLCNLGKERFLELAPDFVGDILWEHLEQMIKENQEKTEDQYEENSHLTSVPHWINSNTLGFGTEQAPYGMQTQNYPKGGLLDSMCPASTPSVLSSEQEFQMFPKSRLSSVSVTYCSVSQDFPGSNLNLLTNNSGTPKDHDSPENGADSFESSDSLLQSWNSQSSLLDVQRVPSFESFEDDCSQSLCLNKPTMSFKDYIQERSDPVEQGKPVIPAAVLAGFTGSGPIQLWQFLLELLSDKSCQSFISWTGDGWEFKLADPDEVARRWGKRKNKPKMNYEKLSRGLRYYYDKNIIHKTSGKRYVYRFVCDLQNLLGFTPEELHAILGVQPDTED
# Outline: as §1
# SPDEF = biological target: T6, SPDEF (Homo sapiens, UniProt O95238 1-335)
# T6 sequence: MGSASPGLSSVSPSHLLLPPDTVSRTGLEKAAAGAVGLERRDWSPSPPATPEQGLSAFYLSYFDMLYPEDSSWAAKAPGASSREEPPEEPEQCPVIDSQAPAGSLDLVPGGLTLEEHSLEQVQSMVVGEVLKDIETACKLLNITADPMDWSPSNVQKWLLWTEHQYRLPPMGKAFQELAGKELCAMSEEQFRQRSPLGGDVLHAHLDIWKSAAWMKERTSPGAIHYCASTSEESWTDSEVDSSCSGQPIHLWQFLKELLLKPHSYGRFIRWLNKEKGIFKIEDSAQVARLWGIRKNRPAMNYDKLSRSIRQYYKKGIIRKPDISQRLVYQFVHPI
# Outline: as §1
# ETV7 = biological target: T7, ETV7 (Homo sapiens, UniProt Q9Y603 1-341)
# T7 sequence: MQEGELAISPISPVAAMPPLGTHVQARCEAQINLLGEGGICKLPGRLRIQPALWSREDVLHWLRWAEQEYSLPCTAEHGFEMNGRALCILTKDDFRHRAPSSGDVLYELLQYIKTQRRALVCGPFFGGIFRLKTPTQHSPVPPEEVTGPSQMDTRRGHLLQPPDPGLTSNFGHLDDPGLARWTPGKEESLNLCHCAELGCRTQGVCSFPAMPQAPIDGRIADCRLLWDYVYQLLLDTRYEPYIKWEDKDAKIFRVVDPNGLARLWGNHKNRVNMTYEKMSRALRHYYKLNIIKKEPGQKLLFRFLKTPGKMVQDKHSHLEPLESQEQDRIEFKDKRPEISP
# Outline: as §1
# ETV3 = biological target: T8, ETV3 (Homo sapiens, UniProt P41162-2 1-143)
# T8 sequence: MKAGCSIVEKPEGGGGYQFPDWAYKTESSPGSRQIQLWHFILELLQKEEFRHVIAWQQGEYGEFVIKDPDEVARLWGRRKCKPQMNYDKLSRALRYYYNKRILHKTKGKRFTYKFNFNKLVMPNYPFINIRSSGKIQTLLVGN
# Outline: as §1
# ETV6 = ETV6 (Homo sapiens, UniProt P41212 1-452)
# Outline: as §1
# Chain of ETV6 (P41212 whole entry): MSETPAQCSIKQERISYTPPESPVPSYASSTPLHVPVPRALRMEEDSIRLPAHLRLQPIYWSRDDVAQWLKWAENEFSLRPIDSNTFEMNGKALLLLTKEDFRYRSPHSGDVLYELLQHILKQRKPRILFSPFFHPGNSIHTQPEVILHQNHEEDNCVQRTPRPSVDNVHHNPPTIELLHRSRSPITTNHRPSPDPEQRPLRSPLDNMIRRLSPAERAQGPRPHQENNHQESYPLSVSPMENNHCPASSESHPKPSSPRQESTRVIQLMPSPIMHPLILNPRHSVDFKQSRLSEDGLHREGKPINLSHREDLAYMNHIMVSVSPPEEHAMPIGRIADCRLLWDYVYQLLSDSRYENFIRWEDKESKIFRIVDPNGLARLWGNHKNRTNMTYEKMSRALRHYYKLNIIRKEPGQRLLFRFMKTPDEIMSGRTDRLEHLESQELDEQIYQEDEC
# Chain of ETV1 (P50549 whole entry): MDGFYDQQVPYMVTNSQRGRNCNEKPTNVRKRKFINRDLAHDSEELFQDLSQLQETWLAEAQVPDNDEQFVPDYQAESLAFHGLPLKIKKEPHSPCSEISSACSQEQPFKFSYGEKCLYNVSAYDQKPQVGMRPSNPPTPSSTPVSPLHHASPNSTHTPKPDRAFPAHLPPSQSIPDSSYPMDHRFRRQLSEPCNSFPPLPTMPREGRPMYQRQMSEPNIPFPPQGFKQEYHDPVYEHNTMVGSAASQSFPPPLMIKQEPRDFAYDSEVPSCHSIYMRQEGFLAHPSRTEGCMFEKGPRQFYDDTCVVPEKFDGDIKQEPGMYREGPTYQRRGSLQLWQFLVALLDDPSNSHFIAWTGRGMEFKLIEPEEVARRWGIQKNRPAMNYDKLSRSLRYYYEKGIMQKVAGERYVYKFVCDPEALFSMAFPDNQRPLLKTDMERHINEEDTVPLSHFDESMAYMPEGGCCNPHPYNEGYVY
sequence,measurement,setting,value
CCCAAA,binding signal,ETV2,"1.3 fold enrichment (6-mer frequency, TF over GST control)"
same,binding signal,ELF3,"1.2 fold enrichment (6-mer frequency, TF over GST control)"
same,binding signal,ETV1,"1.08 fold enrichment (6-mer frequency, TF over GST control)"
same,binding signal,ERF,"1.11 fold enrichment (6-mer frequency, TF over GST control)"
same,binding signal,ETV3L,"1.12 fold enrichment (6-mer frequency, TF over GST control)"
same,binding signal,ETS2,"1.02 fold enrichment (6-mer frequency, TF over GST control)"
same,binding signal,SPDEF,"1.06 fold enrichment (6-mer frequency, TF over GST control)"
same,binding signal,ETV7,"1.09 fold enrichment (6-mer frequency, TF over GST control)"
same,binding signal,ETV3,"1.02 fold enrichment (6-mer frequency, TF over GST control)"
same,binding signal,ETV6,"1.1 fold enrichment (6-mer frequency, TF over GST control)"
